# Laboratory results taken from PubChem BioAssay (NCI).
# The panel holds about 83,000 compounds, 20% with a hit somewhere; the sample as a whole holds those more often.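 Cells were grown in 96-well plates and exposed to the test compound at a single concentration for 48 hours; results are reported as percent growth, with values below 10 considered active.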 Activity calls are given as the source filed them.
# Tested on: KM12 colon
# Assay: NCI-60 one-dose screen, 48 h (100 = growth as untreated, 0 = no growth, -100 = all killed)
# Conditions: 10 µM unless noted
# Method: Growth inhibition of the KM12 human tumor cell line is measured as a screen for anti-cancer activity. Cells are grown in 96 well plates and exposed to the test compound for 48 hours. Compounds are tested at a single concentration, which is 10^-5 M for most compounds. The reported endpoint is percent growth (GI% or GIPRCNT), where numbers from 0 - 100% represent growth inhibition, and numbers from -100% - 0 represent cell death. For example, a value of 40 represents 60% growth inhibition. A value of 0 means no net growth occurred over the course of the experiment. A value of -40 indicates 40% of cells at the beginning of the experiment died by the end of the experiment. A value of -100 means all cells are dead at the end of the experiment.
# NCI-60 Human Tumor Cell Lines Screen was performed using the standard one-dose NCI protocol, which is described in more detail at https://dtp.cancer.gov/discovery_development/nci-60/default.htm.
# Compounds with GIPRCNT values below 10 were considered active. Activity score was based on GIPRCNT using the following formula: […]
# Score is 0 for GIPRCNT values of 100 or above, 50 for GIPRCNT values of 0, and 100 for GIPRCNT values of -100.
row,SMILES,growth
1,CN1CCN(Cc2ccc(NC(=O)c3cncc(C#Cc4cnc5ccc(N6CCN(C)CC6)nn45)c3)cc2C(F)(F)F)CC1,-78.8% (active)
2,COc1ccccc1N1CCN(C2=CC(=O)C(C)=C(C)C2=O)CC1,105% (inactive)
3,O=C(CSc1nnc(-c2ccc3nc(-c4ccccc4)[nH]c3c2)o1)Nc1ccc(C(=O)/C=C/c2ccccc2)cc1,110% (inactive)
4,NC(N)=Nc1ccc(Oc2cccc(NC(N)=Nc3ccc(I)cc3F)c2)cc1,79.3% (inactive)
5,C[C@H](CCC(=O)NCc1ccc(C(=O)Nc2ccccc2N)cc1)[C@H]1CC[C@H]2[C@@H]3[C@@H](O)C[C@@H]4C[C@H](O)CC[C@]4(C)[C@H]3CC[C@]12C,64% (inactive)
6,COc1ccc(/C=C/C(=O)c2cc(S(N)(=O)=O)c(OC)cc2OC)cc1,40.9% (inactive)
7,COc1cc2oc(-c3cccc(NC(=O)c4cc(N)ccc4Cl)c3)cc(=O)c2c(OC)c1OC,96.4% (inactive)
8,CCO/C=N/C1=C(C#N)C(c2ccc(Cl)cc2)c2sc3c(CC)cccc3c2O1 (stereo not given),15.3% (inactive)
9,COc1cc(-c2nn(C(C)(C)C)cc2-c2ccnc(NCCCNS(=O)(=O)c3ccc(Cl)cc3)n2)ccc1Cl,68.8% (inactive)
10,CCOC(=O)c1c(NC(=O)c2ccccc2C(F)(F)F)sc2c1CCC(=O)C2,7.7% (active)
11,Cc1ccc(-c2nnc(SCc3ccc(O)c4ncccc34)o2)cc1,11.4% (inactive)
12,Nn1c(N/N=C/c2nc3ccccc3s2)n[nH]c1=S,102% (inactive)
13,Cc1cc(C)c2sc(=O)n(Cc3nnc(SCCC(=O)O)o3)c2n1,106% (inactive)
14,CCOc1ccc(NC2=C(Cl)C(=O)c3nc(C)ccc3C2=O)cc1,57.4% (inactive)
15,Cn1ccnc1C(=O)/C=C/c1ccc(CNC(=O)c2ccc(S(F)(F)(F)(F)F)cc2)cc1,13% (inactive)
16,NS(=O)(=O)c1ccc(-n2cc(CN3CCCCC3)nn2)cc1,95.3% (inactive)
17,NC(N)=Nc1ccc(Nc2cccc(Oc3ccc(Cl)c(C(F)(F)F)c3)c2)cn1,-58.7% (active)
18,CC(=O)N1N=C(c2cccc(-n3cccc3)c2)CC1c1cccc(F)c1 (stereo not given),103% (inactive)
19,COc1ccc(/C=N/NC(=O)c2cn(C3CC3)c3c(OC)c(N4CC5CCCNC5C4)c(F)cc3c2=O)cc1 (stereo not given),99.7% (inactive)
20,Nc1nc(N)c2c(n1)NC(c1ccc(Cl)cc1)CC(c1ccc(Nc3nc(NCCO)nc(N4CCOCC4)n3)cc1)=N2 (stereo not given),65.3% (inactive)

row,SMILES,growth
1,ClC(Cl)c1nc(-c2ccco2)n2nc(-c3ccccc3)cc2n1,-27.4% (active)
2,Nc1nc(Nc2ccccc2SSc2ccccc2Nc2nc(N)nc(-c3ccc4ccccc4c3)n2)nc(-c2ccc3ccccc3c2)n1,51.5% (inactive)
3,C=C(C=O)[C@@H]1CC[C@]2(COC(C)=O)CC[C@]3(C)C(CC[C@@H]4[C@@]5(C)CC[C@H](OC(C)=O)C(C)(C)[C@@H]5CC[C@]43C)[C@@H]12 (stereo not given in full),-40.8% (active)
4,CC(=O)c1ccc(Nc2nc(SCC(C)C)nc(-c3ccc(F)cc3)c2C#N)cc1,104% (inactive)
5,O=C(Nc1ccc2c(ccn2Cc2ccccn2)c1)c1ccnnc1,99.4% (inactive)
6,NS(=O)(=O)c1ccc(Nc2nc(N/N=C/c3c[nH]c4ccccc34)nc(Nc3ccccc3)n2)cc1,27.3% (inactive)
7,NS(=O)(=O)c1ccc(Nc2nc(N/N=C/c3ccc(Cl)cc3)nc(Nc3ccccc3)n2)cc1,63.3% (inactive)
8,Nc1cc(F)ccc1NC(=O)c1ccc(NC(=O)C/C=C/c2cccnc2)cc1,41.5% (inactive)
9,N/C(=N\C(N)=N\c1nc2ccccc2s1)c1ccncc1Cl,24.1% (inactive)
10,CC1=CC(=O)C2=C(C)CC(OC(=O)CCc3ccccc3)[C@@H]3[C@H](OC(=O)[C@@H]3C)[C@@H]12 (stereo not given in full),91.2% (inactive)
11,O=C(CNc1nc(-c2cccc([N+](=O)[O-])c2)cs1)Nc1cccc(Cl)c1,100% (inactive)
12,FC(F)(F)c1cc(Nc2cccc(Oc3ccc(NC4=NCCN4)nc3)c2)ccc1Cl,-60.4% (active)
13,Nc1nc(Nc2ccccc2SSc2ccccc2Nc2nc(N)nc(-c3cccc(Br)c3)n2)nc(-c2cccc(Br)c2)n1,23.6% (inactive)
14,COc1ccc2c(c1)c(CC(=O)[Se]CCC#N)c(C)n2C(=O)c1ccc(Cl)cc1,26.5% (inactive)
15,C=CCn1c(SCC(=O)Nc2ccc(C(=O)/C=C/c3cccc([N+](=O)[O-])c3)cc2)nnc1-c1c[nH]c2ccccc12,93.4% (inactive)
16,CS(=O)(=O)Nc1cc(-c2ccc3ncc(C#N)c(NCc4ccccc4F)c3c2)cnc1Cl,11.5% (inactive)
17,O=C1[C@H]2Cc3c([nH]c4ccccc34)[C@@H](c3c(Cl)cccc3Cl)N2C(=O)CN1C1CCN(CC2CCCCC2)CC1,92% (inactive)
18,Cc1nn(-c2ccccc2)c2ncnc(N/N=C/c3ccccc3O)c12,16.7% (inactive)
19,COc1cc(/C=C/C(=O)c2ccc(NC(=O)CSc3nnc(-c4ccc(-c5nc6ccc(Cl)cc6[nH]5)cc4)o3)cc2)cc(OC)c1OC,80.6% (inactive)
20,CC(c1ccccc1)N1CSc2nc3ncncc3n2C1 (stereo not given),21.8% (inactive)
